Compound activity: PubChem BioAssay, National Center for Advancing Translational Sciences (NCATS)
HT1080 IDH1KD tx = HT-1080 IDH1 knockdown cell toxicity (counter line); HT-1080 IDH1 knockdown viability, ATP luminescence, 48 h; Potency, µM (top dose mostly 46.1 µM), actives largely listed as cytotoxic; 2% of 360,000 active; AID 686971
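In this qHTS, HT-1080 cells depleted of IDH1 are exposed for 48 h at 37 °C to compound titrations. Toxicity is scored from CellTiter-Glo luminescence, with DMSO as full viability and medium alone as none.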
SW480 rerep = DNA re-replication induction in SW480 cells; Potency, µM (highest dose often 46.1 µM), hits mostly activators; SW480 DNA re-replication, Hoechst DNA content imaging, 48 h; 1.8% of 340,000 active; further: nearly all actives have a fitted effect of over 55% in size
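Compounds, transferred as 23 nL by pin tool, were incubated with cells for 48 hr; DNA content per nucleus was then quantified by Hoechst staining and fluorescence plate imaging.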
MCF10A rerep = inducers of DNA re-replication in MCF 10A breast cells | MCF 10A DNA re-replication, Hoechst nuclear intensity, 48 h | Potency, µM (titrated, usually from 46.1 µM), actives largely listed as activators | 2.9% of 350,000 active | AID 624296; further: nearly all actives have a fitted effect of over 50% in size
KB-V1 MDR tox = kills drug-selected multidrug resistant KB-V1 cells; KB-V1 MDR cells viability, CellTiter-Glo, 72 h; 3.4% of 400,000 active; Potency, µM (highest dose often 46.1 µM), most hits filed as cytotoxic; AID 1347076; further: nearly all actives have a fitted effect of over 60% in size
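KB-V1 MDR subline cells in DMEM (phenol-red free, 10% FBS) exposed to compounds in qHTS concentration series for 72 h at 37 degrees C. Viability read by CellTiter-Glo luminescence; concentration-effect curves fitted after normalization and correction.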
HT1080NT lethal = kills 2HG-producing HT-1080-NT fibrosarcoma cells. HT-1080-NT fibrosarcoma viability, CellTiter-Glo ATP luminescence, 48 h. Potency, µM (titrated, usually from 46.1 µM), actives largely listed as cytotoxic. 1.6% of 360,000 active. AID 686970;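 further: NT is the 2HG producing partner of a matched IDH1 knockdown line; nearly all actives have a fitted effect of over 55% in size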
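HT-1080-NT fibrosarcoma cells (2HG-overproducing), 750 cells/well in RPMI with 5% FBS, dosed after 2 h and incubated 48 h at 37C. CellTiter-Glo luminescence normalized to DMSO and no-cell wells; concentration-response curves fitted and classed.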
KB-3-1 cytotox = KB-3-1 parental cell cytotoxicity; KB-3-1 viability, CellTiter-Glo ATP luminescence, 72 h; 1.4% of 400,000 active; Potency, µM (doses to about 46.1 µM), most hits filed as cytotoxic; AID 1347075; further: nearly all actives have a fitted effect of over 60% in size
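Viability of parental KB-3-1 cells, measured by CellTiter-Glo luminescence, followed a 72 h incubation at 37 °C with pinned compounds in phenol-red-free DMEM containing 10% FBS.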
Numbers stand for hits; n = inactive; u = inconclusive; x = no result given; [ ] = dose if it differs, or a comment. Most compounds without a hit are left out; they make up all but 8% or so of the library. The call rests on the fitted dose curve; in most records, active means well fitted curve in the direction sought with a large enough effect; inconclusive means small, poorly fitted or top-dose-only effect, or another doubt; inactive means no such curve, though single readings can be large; an effect the other way counts as inactive or inconclusive.

SMILES	HT1080 IDH1KD tx	SW480 rerep	MCF10A rerep	KB-V1 MDR tox	HT1080NT lethal	KB-3-1 cytotox
O=C(CSc1nc2ccsc2c(=O)n1Cc1ccc(C(=O)O)cc1)NCc1ccco1	n	n	n	n	n	n
O=c1ccc(S(=O)(=O)N2CCCC2)cn1Cc1nc(-c2ccc(F)cc2)no1	n	n	u	u	n	n
COc1ccc(S(=O)(=O)N2CCCCCC2)cc1N(C)S(=O)(=O)c1ccc(C)cc1	n	n	u	2.59µM	n	n
COC(=O)c1cc2occc2n1Cc1ccc(Cl)cc1	n	u	16µM	n	n	n
N=c1ccn(Cc2ccc(Cl)cc2)cc1	n	n	n	n	n	4.6µM
Cc1cc(Nc2ccccc2)nc2cc(O)ccc12	n	u	21µM	u	n	u
Nc1c2c(nc3ccccc13)CCCC2=O	n	n	n	n	n	n
Cc1cccc(NC(=O)c2ccc3c(c2)CCN3S(C)(=O)=O)c1	n	n	n	n	n	n
CCC(=O)NCCCc1nc2ccccc2n1Cc1ccccc1F	n	n	n	n	n	n
CC(C)C(=O)N1CCC(c2nc(-c3ccc(S(=O)(=O)N4CCN(C)CC4)cc3)no2)CC1	n	n	n	n	n	n
COc1ccc(NC(=O)c2ccc(COCC(F)(F)F)cc2)cc1OC	n	n	n	21µM	n	n
CC(Oc1ccc(Cl)cc1)C(=O)N1CCN(C(=O)c2ccco2)CC1 (stereo unspecified)	n	n	n	20.6µM	n	n
Cc1ccc(CNC(=O)c2ccc3c(=O)n(CC4CCCO4)c(=S)[nH]c3c2)cc1 (stereo unspecified)	n	n	u	16µM	n	n
CCCC(O)(CCC)C(=O)NN(C(=O)CCl)c1ccccc1	u	u	15µM	n	u	n
Cc1[nH]n(-c2ccccc2)c(=O)c1N=Nc1ccc2c(c1)OCCO2	n	n	n	n	n	n
Cc1cc(C(=O)N/N=C/c2c(C)nn(-c3ccccc3)c2C)n[nH]1	n	n	n	n	n	n
CC1=C(C(=O)N(C)C)CC(CC(=O)NCc2cccs2)C(=O)N1CCC1=CCCCC1 (stereo unspecified)	n	x	x	n	n	n
COc1ccc(CN2C(=O)c3cccnc3C2=O)cc1S(=O)(=O)N1CCCC(C)C1 (stereo unspecified)	n	n	n	n	n	n
Cc1ccc(NC(=O)CNCc2ccc(Cl)cc2Cl)cc1S(=O)(=O)N(C)C	n	n	n	13µM	n	u
COc1cc2c(cc1OC)C1CCN3C(=O)CCC3N1CC2 (stereo unspecified)	n	n	n	n	n	n
COc1ccc(C=O)cc1COc1ccc(C)cc1[N+](=O)[O-]	n	u	u	n	n	u
CC(NC1CCCC1)C(=O)Nc1ccccc1-c1ccccc1 (stereo unspecified)	n	n	n	12µM	n	n
Nc1c(Cl)cc(C2=NCCn3nc4ccccc4c32)cc1Cl	n	n	n	20.6µM	n	6.51µM
COc1ccc(-n2nnnc2SCC(=O)N2CCOCC2)cc1	n	n	n	n	n	n
CN(/N=C/C=C/c1ccccc1)c1cc(=O)n(C)c(=O)[nH]1	n	n	n	u	n	n
SMILES	HT1080 IDH1KD tx	SW480 rerep	MCF10A rerep	KB-V1 MDR tox	HT1080NT lethal	KB-3-1 cytotox
C/C(=C(/CCO)SSCC1CCCO1)N(C=O)Cc1cnc(C)nc1N (stereo unspecified)	n	n	u	n	n	n
CCOC(=O)N(NC(=O)C(O)(C(C)C)C(C)C)c1ccccc1	n	n	n	n	n	n
Oc1cccc(-n2nnnc2SCc2ccccc2F)c1	n	n	n	n	n	n
c1ccc(Cn2c(CNc3nc4ccccc4n3CCN3CCCCC3)nc3ccccc32)cc1	23.1µM	u	u	u	20.6µM	n
CCC(C)n1ncn(-c2ccc(N3CCN(c4ccc(OCC5COC(Cn6cncn6)(c6ccc(Cl)cc6Cl)O5)cc4)CC3)cc2)c1=O (stereo unspecified)	u	u	u	u	u	n
S=C(NCCN1CCCCC1)Nc1ccc(Br)cc1	n	16µM	n	n	n	n
COc1ccccc1N1CCN(C(=O)c2sc3nc(C)nc(N4CCN(c5ccccn5)CC4)c3c2C)CC1	u	n	u	u	u	u
CCCCS/C(=C(/C#N)C(N)=O)c1cc2c([nH]1)CCCC2	n	u	u	u	n	u
N#C/C(=C\c1c(F)cccc1Cl)S(=O)(=O)c1ccccn1	n	n	n	n	n	n
CN(C(=O)c1ccc(-c2nn(C)c(=O)c3ccccc23)cc1)C1CCCCC1	n	n	n	4.1µM	n	18µM
COCCCNC(=O)CN1C(=O)c2cccc3cccc1c23	n	n[9.22 µM]	n	n	n	n
O=S(=O)(c1ccc(Br)cc1)N1CCN(c2cc(-c3ccccc3)nc3ncnn23)CC1	n	n	n	13µM	n	u
COc1ccc(COC(=O)c2sc3nc4n(c(=O)c3c2C)CCC4)cc1	u	n	n	8.2µM	n	n
C[C@@H](NCCc1ccc(O)cc1)[C@@H](O)c1ccc(O)cc1	n	n	u	n	n	u
Cc1ccc(-c2csc(N(C)C(=O)c3c(C)nn(-c4ccccc4)c3Cl)n2)cc1	n	n	5.8µM	u	n	n
O=P(CCCCCCCCCP(=O)(c1ccccc1)c1ccccc1)(c1ccccc1)c1ccccc1	23.1µM	n	u	14.6µM	18.4µM	u
COc1ccc(C2NC(=O)NC3=C2CCc2ccccc23)cc1 (stereo unspecified)	18µM	u	u	13µM	15µM	18µM
COc1ccc(NC(=O)CC(c2ccc(F)cc2)c2ccc(OC(C)C)cc2)cc1 (stereo unspecified)	n	n	18.4µM	u	n	n
Cc1cc2c(cc1S(=O)(=O)CCC(=O)N(C)Cc1ccccc1)OCC(=O)N2	n	n	n	n	n	n
CCOC(=O)c1ccc(Cl)c(NC(=O)c2ccc(-c3ccccc3)cc2)c1	n	n	3.7µM	n	n	u
CCOc1cc(C(=S)N2CCCC2)ccc1OCc1ccccc1	n	n	n	u	n	n
COC(=O)c1ccccc1NC(=O)NCc1ccccn1	n	n	n	n	n	u
Cc1nn(-c2ccc(C(=O)NCC(c3ccco3)N3CCCC3)cc2)c(C)c1Cl (stereo unspecified)	n	n	u	n	n	n
CCOc1ccc(C2CC(=O)n3nc(-c4ccc(C)cc4)nc3S2)cc1OC (stereo unspecified)	x	x	x	n	x	n
Cc1ccc(NC(=O)CN(C)S(=O)(=O)c2cccc3cccnc23)cc1C	n	n	n	n	n	n
